# Vaccinia pol inh: vaccinia E9 polymerase processive synthesis inhibitors, primary screen, biochemical, absorbance. in vitro processive DNA synthesis, absorbance read-out; stronger effect = lower value. Vaccinia virus DNA polymerase (E9) processive complex. normalized absorbance, % (no concentration beside the values). AID 493162, 2011. actives 0.94% (n = 46,000); in the data active means normalized absorbance mostly below about 85%, no sharp cut-off; inactive means mostly above about 86%
# Active calls of the source: *. The full list was thinned out, with hits kept by preference.
SMILES,Vaccinia pol inh
Oc1ccccc1N=Cc1ccc2ncccc2c1,104
COC(=O)C1CNc2ccccc2C1=O (centres undefined),101
CN1CCN(c2nc(-c3ccccc3)c3ccccc3n2)CC1,101
CCOc1ccc(CCNC(=O)c2cn(CC(C)C)c(=O)c3c2c2ccccc2n3C)cc1OCC,99
C=CCn1c(=NC(=O)/C=C/c2ccccc2)sc2cc(S(C)(=O)=O)ccc21,106
COc1ccc2c(c1)c(C#N)c1n2CCN=C1N(C)C,105
CC(C)C(C(=O)O)N1C(=O)/C(=C/c2ccccc2)SC1=S (centres undefined),83*
Cc1ccc2cccc(SC(=O)NCC3CCCO3)c2n1 (centres undefined),100
CCN1CCCC1CNC(=O)c1nnc(Cc2cccc(F)c2)o1 (centres undefined),108
O=C(O)c1ccccc1C(=O)N1CCN(C2c3ccccc3-c3ccccc32)CC1,74*
CCOC(=O)c1c(C)n(-c2ccc(OC)cc2)c2ccc(OC)cc12,100
Cc1ccc(-c2nc(C)sc2C)cc1,100
Cc1ccc(CC2SC(N3CCN(c4ccccc4)CC3)=NC2=O)cc1 (centres undefined),100
O=C(O)c1cc(NS(=O)(=O)c2ccc(Br)cc2)ccc1O,102
O=C(O)c1cc(/C=N/n2cnnc2)c2c(c1)COCO2,100
N#CC1=C(SCC(=O)NC2CC2)NC2=C(C(=O)CCC2)C1c1ccco1 (centres undefined),90
O=S(=O)(c1ccc(F)cc1)N1CCN=C1SCc1ccc(F)cc1,115
O=C(c1cc(=O)c2ccccc2o1)N1CCc2ccccc21,99
O=C1NC(=O)/C(=C\c2ccccc2)S1,74*
Cc1nnc(Sc2cc(C(=O)NCCCN3CC(C)CC(C)C3)c3ccccc3n2)s1 (centres undefined),69*
CNC(=O)COc1ccc(NC(=O)CCn2nc(-c3ccc(Cl)cc3)c3ccccc3c2=O)cc1,100
C=CCn1cnc2scc(-c3ccc(Cl)cc3)c2c1=O,101
c1ccc(Nc2cn[nH]n2)cc1,103
CC1Cc2nc(SC/C=C/c3ccccc3)n(C)c(=O)c2S1 (centres undefined),95
Fc1ccc2nc(Nc3nc4ccc(F)cc4s3)sc2c1,96
SMILES,Vaccinia pol inh
CC(C)c1nccn1C(=O)c1ccccc1C(=O)O,102
Cc1cc(NC(=O)c2ccccc2C)n(-c2nc3ccccc3[nH]2)n1,93
Clc1cccc(OCCN2CCN(c3ccccc3)CC2)c1,100
CC1SCC(=O)N(c2cc(Cl)ccc2Cl)C1=O (centres undefined),78
COc1ccc2c(c1)cc1n2CCN2CCN=C12,76
COC(=O)c1ccc(CSC(=N)N)cc1,81*
COC(=O)c1ccc(Nc2ccccc2)cc1,102
CN(C)CCN(C(=O)c1ccco1)c1nc2cc3c(cc2s1)OCO3,61*
CN1CN=C(SCc2cccc(C#N)c2)NC1,76*
Cc1ccc2[nH]c(=O)c(CN(C3CCCCC3)S(=O)(=O)c3ccccc3)cc2c1,101
COc1ccc2c(C)nc(/N=C(N)/N=C(\C)c3ccccc3C(=O)O)nc2c1,31*
NNc1nc2cc3c(cc2s1)OCO3,50*
COc1ccc(C(=O)Nc2nnc(-c3ccc(Cl)cc3)o2)cc1,93
Cc1cccc2nc(CSC(=S)NCC3CCCO3)cn12 (centres undefined),110
O=C(CCCC(=O)c1ccccc1)Nc1ncn[nH]1,73*
COc1ccc(/C=C(\C#N)S(=O)(=O)c2ccc(C)cc2)cc1Cl,134
O=C(COc1cc(O)c2c(=O)cc(-c3ccccc3)oc2c1)c1ccccc1,100
CC12CCC(C(=O)Nc3nccs3)(CC1=O)C2(C)C (centres undefined),98
O=C(CSc1c[nH]c2ccccc12)N1CCc2ccccc21,100
OC(CN1CCN(c2cccc(Cl)c2)CC1)Cn1c2ccccc2c2ccccc21 (centres undefined),100
CC1=NN(c2cccc(C(=O)O)c2)C(=O)/C1=C/c1ccc(-c2cccc(Cl)c2C)o1,51*
COc1ccc2nc(C)c3c(c2c1)OC(C)C3 (centres undefined),99
CCN(CC)c1ccc(N2C(=O)/C(=C/c3ccccc3)SC2=S)cc1,101
c1ccc2cc3c(Nc4ccc(N5CCOCC5)cc4)ccnc3cc2c1,67*
Oc1cccc(-c2nc3ccc4ccccc4c3c3c2CCCC3)c1,100
SMILES,Vaccinia pol inh
CC1=NC(C(F)(F)F)(C(F)(F)F)N=C(N2CCCCC2)O1,107
CCOC(=O)C1=C(O)CN(C)C1=O,100
O=C(/C=C/c1ccco1)N(Cc1ccccc1)c1ccccn1,94
CC(=O)N1CCc2ccccc2C1CNC1=CC(=O)CC(C)(C)C1 (centres undefined),100
CC(=O)OCC1=C(C(=O)O)N2C(=O)[C@@H](NC(=O)CCCC(N)C(=O)O)C2SC1 (some centres undefined),88
NC(=O)NC(=O)Cc1ccccc1,102
CCC(=O)Nc1ccc(-c2nc3ccc(C)cc3s2)cc1,99
O=C(NN1C(=O)CSC1=S)c1ccccc1,100
CCCNC(=O)c1ccc2c(c1)sc1nc(-c3ccccc3)cn12,99
O=C(CSc1nnc2sc3ccccc3n12)c1cccs1,100

# Source: PubChem
